Experimental data published in PubChem BioAssay (NCATS).
Records with an inconclusive call do not appear. Calls of active or inactive are those of the source. The call rests on the fitted dose curve; in most records, active means well fitted inhibition curve with a large enough effect; inconclusive means small, poorly fitted or top-dose-only effect; inactive means flat fitted curve, though single readings scatter.

What was measured:
Experiment in all cases: qHTS profiling for inhibitors of Plasmodium falciparum proliferation (AID 504749); further: nearly all actives have a fitted effect of over 60% in size
Details in all cases: P. falciparum in erythrocytes, SYBR Green DNA, 72 h; series mostly up to 28.7 µM
[1] = tested on: ATS95
Procedure, shortened: (§1)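 P. falciparum-infected erythrocytes (0.3% parasitemia, 2.5% hematocrit) incubated with compound 72 h at 37 C, 5% CO2. Parasite DNA detected by SYBR Green after lysis, overnight at room temperature; normalised to 0.29 uM artemisinin and DMSO.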

[2] = tested on: C2A
Procedure, shortened: as §1

[3] = tested on: CP185
Procedure, shortened: as §1

[4] = tested on: CP191
Procedure, shortened: as §1

[5] = tested on: CP192
Procedure, shortened: as §1

[6] = tested on: CP194
Procedure, shortened: as §1

[7] = tested on: CP201
Procedure, shortened: as §1

[8] = tested on: CP203
Procedure, shortened: as §1

[9] = tested on: CP211
Procedure, shortened: as §1

[10] = tested on: CP215
Procedure, shortened: as §1

Measured: Potency

CCN(CC)C(=O)/C(Cl)=C(\C)OP(=O)(OC)OC
inactive: [1] | [2] | [3] | [4]

O=[N+]([O-])c1ccc(F)c([N+](=O)[O-])c1
inactive: [1] | [2] | [3] | [4] | [5] | [6] | [7] | [8] | [9] | [10]

CC(N)Cc1ccc(O)cc1 (centres undefined)
inactive: [1] | [2] | [3] | [4] | [5] | [6] | [7] | [8] | [9] | [10]

C[C@H]1CC[C@@H]2[C@@H](C)[C@H]3[C@H](C[C@H]4[C@@H]5CC=C6CC(O[C@@H]7O[C@H](CO)[C@H](O)[C@H](O[C@@H]8O[C@H](CO)[C@@H](O)[C@H](O)[C@H]8O)[C@H]7O[C@H]7O[C@@H](C)[C@H](O)[C@@H](O)[C@H]7O)CC[C@]6(C)[C@H]5CC[C@]34C)N2C1 (some centres undefined)
inactive: [1] | [2] | [3] | [4] | [5] | [6] | [7] | [8] | [9] | [10]

[N-]=[N+]=CC(=O)OCC(N)C(=O)O (centres undefined)
inactive: [1] | [2] | [3] | [4] | [5] | [6] | [7] | [8] | [9] | [10]

C=CCN=C=S
inactive: [1] | [2] | [3] | [4]

C=CCN1CC[C@]23c4c5ccc(O)c4O[C@H]2[C@@H](O)C=C[C@H]3[C@H]1C5
inactive: [1] | [2] | [3] | [4] | [5] | [6] | [7] | [8] | [9] | [10]

C[C@]12CCC(=O)C[C@@H]1CC[C@@H]1[C@@H]2CC[C@]2(C)[C@@H](O)CC[C@@H]12
inactive: [1] | [2] | [3] | [4] | [5] | [6] | [7] | [8] | [9] | [10]

CC(Cc1ccccc1)NC=O (centres undefined)
inactive: [1] | [2] | [3] | [4] | [5] | [6] | [7] | [8] | [9] | [10]

C#CC(C)(O)CC (centres undefined)
inactive: [1] | [2] | [3] | [4] | [5] | [6] | [7] | [8] | [9] | [10]

ClC=C(Cl)Cl
inactive: [1] | [2] | [3] | [4] | [5] | [6] | [7] | [8] | [9] | [10]

ClC(Cl)(Cl)Cl
inactive: [1] | [2] | [3] | [4] | [5] | [6] | [7] | [8] | [9] | [10]

O=C(NC(=O)c1c(F)cccc1F)Nc1ccc(Cl)c(Oc2ncc(C(F)(F)F)cc2Cl)c1
inactive: [1] | [2] | [3] | [4] | [5] | [6] | [7] | [8] | [9]

O=C1CN(O)C(c2ccccc2)=c2cc(Cl)ccc2=N1
inactive: [1] | [2] | [3] | [4] | [5] | [6] | [7] | [8] | [9] | [10]

O=Cc1ccco1
inactive: [1] | [2] | [3] | [4] | [5] | [6] | [7] | [8] | [9] | [10]

[O]=[Cd]
inactive: [1] | [2] | [3] | [4] | [5] | [6] | [7] | [8] | [9] | [10]

CCCCNCC(O)c1ccc(O)cc1 (centres undefined)
inactive: [1] | [2] | [3] | [4] | [5] | [6] | [7] | [8] | [9] | [10]

c1cc2c(c(NC3=NCCN3)c1)CCCC2
inactive: [1] | [2] | [3] | [4]

CCCCCCCCOC(=O)c1ccccc1C(=O)OCCCCCCCC
inactive: [1] | [2] | [3] | [4] | [5] | [6] | [7] | [8] | [9] | [10]

O=c1[nH]c(=O)n(Cl)c(=O)n1Cl
inactive: [1] | [2] | [3] | [4] | [5] | [6] | [7] | [8] | [9]

COCC(C)N(C(=O)CCl)c1c(C)csc1C (centres undefined)
inactive: [1] | [2] | [3] | [4] | [5] | [6] | [7] | [8] | [9] | [10]

CCNC(C)Cc1cccc(C(F)(F)F)c1 (centres undefined)
inactive: [1] | [2] | [3] | [4] | [5] | [6] | [7] | [8] | [9] | [10]

COc1ccc2c3c1O[C@H]1C(=O)CC[C@H]4[C@@H](C2)N(C)CC[C@]314
inactive: [1] | [2] | [3] | [4] | [5] | [6] | [7] | [8] | [9]

CC(=O)O[C@H]1CC[C@H]2[C@@H]3CCC4=CC(=O)CCC4=C3C=C[C@]12C
inactive: [1] | [2] | [3] | [4] | [5] | [6] | [7] | [8] | [9] | [10]

COc1ccc(OC)c(C(O)C(C)N)c1 (centres undefined)
inactive: [1] | [2] | [3] | [4] | [5] | [6] | [7] | [8] | [9] | [10]

Cn1sc(Cl)cc1=O
inactive: [1] | [2] | [3] | [4] | [5] | [6] | [7] | [8] | [9] | [10]

COc1ccc2c(c1OC)C(=O)OC2C1c2cc3c(cc2CCN1C)OCO3 (centres undefined)
inactive: [1] | [2] | [3] | [4]

CC(C)(O)C1C2OC(=O)C1C1(O)CC3OC34C(=O)OC2C14C (centres undefined)
inactive: [1] | [2] | [3] | [4] | [5] | [6] | [7] | [8] | [9] | [10]

CCC1C(C)=NN=C(c2ccc(OC)c(OC)c2)c2cc(OC)c(OC)cc21 (centres undefined)
inactive: [1] | [2] | [3] | [4] | [5] | [6] | [7] | [8]

CCCCCCCCCC(=O)O[C@H]1CC[C@H]2[C@@H]3CCC4=CC(=O)CC[C@]4(C)[C@H]3CC[C@]12C
inactive: [1] | [2] | [3] | [4] | [5] | [6] | [7] | [8] | [9] | [10]

O=S(=O)(O)c1cc(O)ccc1O
inactive: [1] | [2] | [3] | [4] | [5] | [6] | [7] | [8] | [9] | [10]

S=C=S
inactive: [1] | [2] | [3] | [4] | [5] | [6] | [7] | [8] | [9] | [10]

O=[N+]([O-])c1ccccc1
inactive: [1] | [2] | [3] | [4] | [5] | [6] | [7] | [8] | [9] | [10]

ClCC1CO1 (centres undefined)
inactive: [1] | [2] | [3] | [4] | [5] | [6] | [7] | [8] | [9] | [10]

CC(C)CCON=O
inactive: [1] | [2] | [3] | [4] | [5] | [6] | [7] | [8] | [9] | [10]

O=C1CCCCC1CN1CCCCC1 (centres undefined)
inactive: [1] | [2] | [3] | [4] | [5] | [6] | [7] | [8] | [9] | [10]

C=CCC1(C(C)CCC)C(=O)N=C(S)NC1=O (centres undefined)
inactive: [1] | [2] | [3] | [4]

CCCN1CCCC2Cc3[nH]ncc3CC21 (centres undefined)
inactive: [1] | [2] | [3] | [4]

c1ccc2sc(SNC3CCCCC3)nc2c1
inactive: [1] | [2] | [3] | [4] | [5] | [6] | [7] | [8] | [9] | [10]

ClC1C(Cl)C(Cl)C(Cl)C(Cl)C1Cl (centres undefined)
inactive: [1] | [2] | [3] | [4] | [5] | [6] | [7] | [8] | [9] | [10]

O=[N+]([O-])c1cc(I)c(O)c(I)c1
inactive: [1] | [2] | [3] | [4] | [5] | [6] | [7] | [8] | [9] | [10]

O=C(CCl)c1ccc(Oc2ccc(C(=O)CCl)cc2)cc1
inactive: [1] | [2] | [3] | [4] | [5] | [6] | [7] | [8] | [9] | [10]

Clc1ccc(C2(Cn3cncn3)OCCO2)c(Cl)c1
inactive: [1] | [2] | [3] | [4] | [5] | [6] | [7] | [8] | [9] | [10]

O=C(OCCN1CCCCC1)C(O)(c1ccccc1)c1ccccc1
inactive: [1] | [2] | [3] | [4] | [5] | [6] | [7] | [8] | [9] | [10]

C[N+]1(C)CCCCC1COC(=O)C(O)(c1ccccc1)c1ccccc1 (centres undefined)
inactive: [1] | [2] | [3] | [4] | [5] | [6] | [7] | [8] | [9] | [10]

O=C/C=C/c1ccccc1
inactive: [1] | [2] | [3] | [4] | [5] | [6] | [7] | [8] | [9] | [10]

CCC(N)Cc1c[nH]c2ccccc12 (centres undefined)
inactive: [1] | [2] | [3] | [4] | [5] | [6] | [7] | [8] | [9] | [10]
